Hits are enriched below; roughly 2.1% of the tested compounds scored in any of these assays.
IDE inh – cellular human IDE inhibition; 320,000 tested, 0.41% active; P14735; inhibition, % at 5.59 µM; HEK cells, FAbetaB cleavage, fluorescence polarization;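 active means percent inhibition above the average of all tested compounds plus 3 SD, set per screening campaign, cut at about 16% in these data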;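 further: IDE supplied by intact live HEK cells; FP after avidin binding of uncleaved biotin substrate so inhibition keeps polarization high; 0% = DMSO wells and 100% = 60 µM reference IDE inhibitor Ii1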
HDAC3 inhib – human HDAC3 inhibition. recombinant HDAC3, fluorogenic peptide/trypsin coupled, fluorescence. inhibition, % at 8.3 µM. 320,000 tested, 0.15% active. AID 2718; in the data active means inhibition above about 26%, passing the limit was not always enough; inconclusive means no clear call, values can overlap the other calls
LANA-H2B inh – blocks KSHV LANA binding to histone H2A/H2B | Q9QR71 | inhibition, % (no concentration beside the values) | AID 2629 | 320,000 tested, 0.6% active | cell-free LANA-H2A/H2B peptide, fluorescence polarization; in the data active means inhibition mostly above about 10%, no sharp cut-off; inactive means mostly below about 6.7%
Mot1-301 SUMO – SUMOylation pathway inhibition by Mot1-301 growth rescue. S. cerevisiae Mot1-301 growth rescue, ATP luminescence, 38.5C; percent above DMSO median, 100 means doubled. growth rescue, % at 18.8 µM. 320,000 tested, 1% active. AID 2716;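 active means every valid replicate shows activation above 250% relative to neutral control wells; inactive means the rest, any valid replicate at or below 250%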;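 further: OY570 slx delta 5 strain wells were the positive control but not used for scaling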
IDE cell activ – activators of human insulin-degrading enzyme in cells; P14735; HEK cells, FAbeta-B cleavage, fluorescence polarization; 0% vehicle, 100% cell-free pure enzyme wells; activation, % at 5.96 µM; 340,000 tested, 0.073% active; AID 493087;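 active means activation above the mean of all tested compounds plus 3 SD, set per screening campaign, cut at about 17% in these data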
* hit, by the source's call; u = inconclusive; x = no result shown; ! = a repeat was not active.

SMILES	IDE inh	HDAC3 inhib	LANA-H2B inh	Mot1-301 SUMO	IDE cell activ
CCOC(=O)[C@@H]1[C@H]2COc3ccc(Br)cc3[C@H]2N2C(=O)N(c3ccc(Cl)cc3)C(=O)[C@]12C	3.5	-8.3	2.4	3.0	-2.0
COc1cccc(OC)c1NC(=O)C1CCCN1C(=O)Nc1cccc(Cl)c1 (stereo not given)	5.2	-1.1	-1.6	230.7	-0.8
Cc1ccnc(NS(=O)(=O)c2ccc(NS(=O)(=O)c3cc(Cl)ccc3Cl)cc2)n1	3.2	2.6	14.0*	7.3	-1.6
COc1ccc(Oc2c(C)oc3c(CN4CCOCC4)c(O)ccc3c2=O)cc1	3.1	-12.1	3.4	-5.3	6.7
CN(C)c1ccc(CN(C(=O)c2ccc(Cl)c([N+](=O)[O-])c2)C2CCS(=O)(=O)C2)cc1 (stereo not given)	1.7	0.1	-3.4	341.5*	4.7
COc1cccc(CN(C)C(=O)CCN=C2NS(=O)(=O)c3ccccc32)c1	6.5	-0.5	3.2	7.0	-3.8
O=C(Nc1ccccc1O)c1ccc([N+](=O)[O-])cc1	-2.4	52.8*	1.2	4.1	3.4
CCS(=O)(=O)c1ccc2oc(SCC(=O)c3c(N)n(C4CC4)c(=O)[nH]c3=O)nc2c1	7.7	8.7	46.5*	9.5	2.4
CN(CC(=O)Nc1cccc(F)c1)C(=O)c1ccc(C2SCCS2)cc1	-1.8	59.1*	-13.9	717.7	0.6
CCOC(=O)C1C(=O)CC(C)(O)C(C(=O)OCC)C1/C=C/c1ccccc1 (stereo not given)	x	x	81.5*	36.4	4.5
Cc1ccc(S(=O)(=O)N2CCOCC2)cc1NC(=O)COC(=O)/C=C/c1ccco1	2.4	5.8	-4.7	6.7	1.0
O=C(COc1ccc(C(=O)c2ccccc2)cc1)Nc1ncccc1O	-0.6	5.3	0.1	-21.9	-1.9
CN(C)CCOC(c1ccccc1)c1ccccc1 (tested in a mixture with another compound)	8.2	-0.7	12.6*	274.7	1.8
Cc1c(C(=O)Nc2ccccc2)sc2nc(-c3ccccc3)cn12	22.6*	-6.9	0.0	29.0	-15.3
O=C(CSc1nnc(COc2ccc(Cl)cc2Cl)o1)Nc1ccccn1	-7.6	3.1	-2.4	-24.4	3.2
CCC(C)NC(=O)c1cn(CC)c2cc(N3CCN(C)CC3)c(F)cc2c1=O (stereo not given)	-3.5	-27.6	-2.0	1.3	x
COc1ccc(N(C)C(=O)c2cc3c(s2)-c2ccccc2OC3)c(OC)c1	5.4	5.1	18.4*	3.8	0.5
O=c1cc(C(F)(F)F)[nH]c(=S)n1-c1ccccc1	-1.7	11.4	-3.9	-15.6	0.6
CCn1cc(C(=O)O)c(=O)c2cc(F)c(N3CCNCC3)cc21	4.6	x	70.7*	283.9	-2.8
CC(OC(=O)c1ccc(S(=O)(=O)NCc2ccco2)cc1)C(=O)Nc1ccccc1 (stereo not given)	-2.1	2.3	14.0*	-21.1	3.5
Cc1ccc(C(C(=O)NC(C)(C)C)N(CC2CCCO2)C(=O)CCC(=O)Nc2ccccn2)cc1 (stereo not given)	-3.6	0.2	22.3*	-6.4	1.8
CC(C)Nc1ncnc2c1cnn2Cc1ccccc1Cl	2.6	7.3	3.7	-0.9	2.2
O=C1C2C3C=CC(CO)(O3)C2C(=O)N1c1ccc(-c2ccccc2)cc1 (stereo not given)	-1.4	-7.2	-0.1	324.4*	x
O=C(N=c1ccn(-c2nc3ccccc3nc2NS(=O)(=O)c2ccc(Cl)cc2)cc1)c1ccccc1Cl	3.5	6.2	14.7*	-10.9	x
Cc1ccc(S(=O)(=O)N2CCN(C(=O)CCCN3C(=O)NC4(CCCC4)C3=O)CC2)cc1C	1.4	0.8	-157.4	160.9	2.4
SMILES	IDE inh	HDAC3 inhib	LANA-H2B inh	Mot1-301 SUMO	IDE cell activ
CCCOc1ccc(C(=O)ON=C2CCN(C)CC2)cc1	-0.9	3.6	31.3*	47.4	3.0
COc1ccc(C(=O)N2CCCC(Nc3ccc(C)c(C)c3)C2)c(OC)n1 (stereo not given)	-1.8	6.7	-3.6	-4.1	-4.8
O=[N+]([O-])c1c(O)c(Cl)cc(Cl)c1Cl (tested in a mixture with another compound)	x	x	x	x	6.4
Cc1noc(C)c1NC(=O)Nc1cccc2c1O[C@@H](CN(C)C(=O)Nc1ccc3c(c1)OCO3)[C@@H](C)CN([C@H](C)CO)C2=O	-2.1	-0.8	4.1	4.1	3.2
CCO[C@@H]1OC(C(=O)N2CCN(Cc3ccc4c(c3)OCO4)CC2)=C[C@H](c2csc3ccccc23)[C@H]1CCCO	10.3	3.4	13.8*	26.8	-4.2
O=C(CN1CCN(C(C(=O)Nc2cc(C(F)(F)F)ccc2Cl)c2ccccc2)CC1)NC1CC1 (stereo not given)	x	x	x	x	4.7
COc1ccc(CNC(=O)C(C)OC(=O)Cn2cnc3c2c(=O)n(C)c(=O)n3C)cc1 (stereo not given)	x	x	x	x	-3.1
Cc1ccc(NC(=O)CSc2nc(N)cc(N)n2)cc1S(=O)(=O)N1CCOCC1	8.9	-0.6	19.3*	-20.2	-0.7

Compound activity: PubChem, several laboratories
